Measurements published in PubChem BioAssay (Tox21).
Results filed as inconclusive are left out. A call without a number means that no potency is given here. Active and inactive are the calls of the source. Calls come from the whole dose curve; as a rule, active = well fitted cell-killing curve with a large enough effect in the repeat runs; inconclusive = weak or mixed curves, or effect the other way; inactive = flat fitted curve, though single readings scatter.

Test: Nuclear factor erythroid 2-related factor 2/antioxidant responsive element (Nrf2/ARE) small molecule agonists: qHTS cell viability counter screen in human keratinocytes (AID 1919968); note: nearly all actives have a fitted effect of over 55% in size
In short: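 Stably transfected HaCaT (KeratinoSens), 1,500/well. Test agents in DMSO were applied for 23 h, 37 C/5% CO2. CellTiter-Fluor was incubated 1 h before the fluorescence read.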
Potency is the fitted concentration of half-maximal effect.

Compound | Potency
Cc1c(Cn2ccnc2)c2ccccc2n1CCC(=O)O | inactive
CN1CCC(=C2c3ccccc3CC(=O)c3sccc32)CC1 | inactive
CCOc1cc([N+](=O)[O-])c(OCC)cc1N1CCOCC1 | inactive
Cc1c(C)c([N+](=O)[O-])c(C(C)(C)C)c([N+](=O)[O-])c1C | inactive
CCC(=O)Nc1ccc(O)cc1 | inactive
O[C@@H](CNC[C@H](O)[C@H]1CCc2cc(F)ccc2O1)[C@@H]1CCc2cc(F)ccc2O1 | 23.7 µM (active)
O=C1OCc2ccccc21 | inactive
NC(N)=NC(=O)Cc1c(Cl)cccc1Cl | inactive
Cc1ccccc1C(=O)Nc1ccc(C(=O)N2CCCC(N(C)C)c3ccccc32)cc1 (stereo not drawn) | inactive
BrC(Br)C(Br)Br | inactive
CC(C)(O)C(=O)c1ccccc1 | inactive
N=C1N=C(N)c2ccccc21 | 61.1 µM (active)
NCCCCCC(=O)O | inactive
C[C@]12C=CC(=O)C=C1[C@@H](F)C[C@@H]1[C@@H]2[C@@H](O)C[C@@]2(C)[C@H]1CC[C@]2(O)C(=O)CO | inactive
Cc1[nH]c(=O)c(C#N)cc1-c1ccc2nccn2c1 | inactive
Cc1cc(CCCOc2c(C)cc(-c3noc(C(F)(F)F)n3)cc2C)on1 | inactive
C#CCN[C@@H]1CCc2ccccc21 | inactive
CCCCCOC(=O)CCC | inactive
CCCC1CCC(=O)O1 (stereo not drawn) | inactive
O=C1C(=O)c2ccccc2C(O)=C1C1CCC(c2ccc(Cl)cc2)CC1 (stereo not drawn) | inactive
O=C(CCCCCCCCC#CI)Oc1ccccc1 | inactive
Cc1cn([C@@H]2O[C@H](CO)[C@@H](O)[C@@H]2F)c(=O)[nH]c1=O | inactive
CCOCC(O)COc1ccc(NC(=O)CC[S+](C)C)cc1 (stereo not drawn) | inactive
CC(C)CCCCCCOC(=O)c1ccc(C(=O)OCCCCCCC(C)C)c(C(=O)OCCCCCCC(C)C)c1 | inactive
C=CC(=O)OCC(CO)(COCC(COC(=O)C=C)(COC(=O)C=C)COC(=O)C=C)COC(=O)C=C | 4.28 µM (active)
CCN(CC)c1ccc(C(=C2C=CC(=[N+](CC)CC)C=C2)c2ccc(S(=O)(=O)O)cc2S(=O)(=O)[O-])cc1 | 24.3 µM (active)
OCCNCc1ccccc1 | inactive
OCC(CBr)(CBr)CBr | inactive
